Shown are actives, neighbours in structure and some others; about 8.1% of the full set was active somewhere.
Shh pathway inh – blocks Sonic Hedgehog signaling; Shh-LIGHT2 Gli-luciferase reporter, 30 h; inhibition, % (test concentration not listed); 2.1% of 22,000 active;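 active means mean inhibition across valid replicates above about 65%, limit read from the data; inconclusive means mean under the limit, yet half or more replicates past it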;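 further: pathway switched on by Shh-conditioned medium diluted 1 in 25 in low serum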
NOMO-1 viab – STK33 inhibitor candidate reducing NOMO-1 cell viability. NOMO-1 AML viability, CellTiter-Glo luminescence, 72 h. inhibition, % (no concentration beside the values). 7.5% of 37,000 active; in the data active means inhibition above about 80%; inconclusive means no clear call, values can overlap the other calls
MITF inh – MITF inhibition. 0.28% of 37,000 active. inhibition, % (concentration not given with the values). AID 2240. TRPM1 promoter luciferase, luminescence, 24 h; in the data active means inhibition above about 85%; inconclusive means no clear call, values can overlap the other calls; inactive means below about 68%;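 further: human melanocyte line stably carrying TRPM1 promoter luciferase reporter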
A number is an active result; 0 = inactive; ? = inconclusive; - = no result given; ! = a repeat was not active.

SMILES | Shh pathway inh | NOMO-1 viab | MITF inh
C=CC1(C)C=C2CCC3C(C)(C)C(O[C@@H]4O[C@@H](CO)[C@H](O)[C@H]4O)CCC3(C)C2CC1O[C@@H]1O[C@H](CO)[C@@H](O)[C@H](O)[C@H]1O (some centres undefined) | 99.5 | - | -
Cc1c(Cl)cccc1NC(=O)CSc1nnc(-c2cccc(Cl)c2)n1C | - | 0 | 0
O=C(COc1cc(O)c2c(=O)c3ccccc3oc2c1)c1cccc([N+](=O)[O-])c1 | - | 0 | 0
C[C@@H]1CN([C@@H](C)CO)C(=O)c2cc(NC(=O)NC3CCCCC3)ccc2O[C@@H]1CN(C)Cc1ccc(-c2ccccc2)cc1 | 0 | 117 | 0
C[C@@H]1CN([C@H](C)CO)C(=O)Cc2cc(NC(=O)Nc3ccc(C(F)(F)F)cc3)ccc2O[C@H]1CN(C)C | 0 | 0 | 0
C[C@H](CO)N1C[C@H](C)[C@H](CN(C)Cc2ccccc2)Oc2ccc(NC(=O)Nc3cccc4ccccc34)cc2C1=O | 0 | 0 | 0
CC1CC(NC(=S)NCc2csc3ccccc23)CC(C)(C)C1 (centres undefined) | ? | 109.0 | 0
Cc1noc(C)c1NC(=O)N(C)C[C@H]1Oc2c(NS(=O)(=O)c3ccc(Cl)cc3)cccc2C(=O)N([C@@H](C)CO)C[C@@H]1C | 0 | 0 | 0
COc1ccccc1CC(=O)Nc1ccc(-c2noc(-c3ccc(OC)c(OC)c3)n2)cc1 | - | 0 | 0
C[C@H]1CN([C@@H](C)CO)C(=O)Cc2cc(N(C)C)ccc2O[C@@H]1CN(C)S(=O)(=O)c1cccs1 | - | 0 | 0
C[C@H]1CN([C@@H](C)CO)C(=O)Cc2cc(NC(=O)Nc3ccc(C(F)(F)F)cc3)ccc2O[C@H]1CN(C)S(=O)(=O)c1ccc(F)cc1 | 0 | 115 | 0
C[C@H](CO)N1C[C@H](C)[C@H](CN(C)Cc2ccc(C(=O)O)cc2)Oc2ccc(NS(=O)(=O)c3ccc(F)cc3)cc2CC1=O | - | 0 | 0
C[C@@H]1CN([C@@H](C)CO)C(=O)c2cccc(NC(=O)Nc3ccc(F)cc3)c2O[C@@H]1CN(C)Cc1ccc(-c2ccccc2)cc1 | 0 | 99 | 0
CC(=O)C(C)Sc1ncnc2sc(-c3ccccc3)cc12 (centres undefined) | - | 0 | 0
C[C@H]1CN([C@@H](C)CO)C(=O)c2cc(NC(=O)NC3CCCCC3)ccc2O[C@@H]1CN(C)Cc1ccccc1 | 0 | 0 | 0
Cc1cc(C(=O)Nc2cccc3c2O[C@@H](CN(C)S(=O)(=O)c2ccc(F)cc2)[C@H](C)CN([C@H](C)CO)C3=O)n(C)n1 | 0 | 0 | 0
COC(=O)c1cc(Cc2ccccc2)sc1NC(=O)c1cc(-c2cccnc2)nc2ccccc12 | - | 0 | 0
CNC[C@@H]1Oc2c(NC(=O)C3CCCCC3)cccc2C(=O)N([C@H](C)CO)C[C@@H]1C | 0 | 0 | 0
COc1ccc(NC(=O)N(C)C[C@H]2Oc3ccc(NS(=O)(=O)c4ccc(Cl)cc4)cc3CC(=O)N([C@@H](C)CO)C[C@@H]2C)cc1 | 0 | 0 | 0
C[C@@H]1CN([C@H](C)CO)C(=O)c2cccc(NC(=O)Nc3ccc(C(F)(F)F)cc3)c2O[C@@H]1CN(C)C(=O)Nc1ccc(C(F)(F)F)cc1 | 0 | 98.2 | 0
CCC(=O)[C@@]1(C)[C@H](C)C[C@H]2[C@@H]3CCC4=CC(=O)C=C[C@]4(C)[C@H]3[C@@H](O)C[C@@]21C | 64.7 | 0 | 0
Cc1ccc(NC(=O)C(C)Sc2n[nH]c(C)n2)cc1 (centres undefined) | - | 0 | 0
c1ccc(N=C(Nc2ccccc2)Nc2ccccc2)cc1 | 0 | 89 | 0
C[C@@H]1CN([C@@H](C)CO)C(=O)c2cc(NS(=O)(=O)c3ccccc3)ccc2O[C@@H]1CN(C)Cc1ccc(C(F)(F)F)cc1 | 0 | 0 | 0
O=S(=O)(c1ccc(Br)cc1)N1CCCCCC1 | 0 | 0 | 0
SMILES | Shh pathway inh | NOMO-1 viab | MITF inh
C[C@@H]1CN([C@H](C)CO)C(=O)c2cc(NC(=O)Nc3ccccc3)ccc2O[C@H]1CN(C)C(=O)Nc1ccc2c(c1)OCO2 | 0 | 0 | 0
CCOC(=O)c1c(NC(=O)COc2ccc(Cl)cc2C)sc2c1CCC2 | - | 0 | 0
C[C@H](CO)N1C[C@H](C)[C@H](CN(C)Cc2ccc3c(c2)OCO3)Oc2ccc(NS(=O)(=O)c3cn(C)cn3)cc2CC1=O | 0 | 0 | 0
O=C1/C(=C/c2ccc3ccccc3c2)COc2ccccc21 | 0 | 113 | 0
C[C@@H]1CN([C@@H](C)CO)C(=O)c2cc(NC(=O)C3CCCCC3)ccc2O[C@H]1CN(C)Cc1ccc(Oc2ccccc2)cc1 | 0 | 100 | 0
O=C(CSc1nc(-c2ccccc2)cc(=O)[nH]1)NCC1CCCO1 (centres undefined) | - | 0 | 0
C[C@@H]1CN([C@H](C)CO)C(=O)Cc2cc(NC(=O)Cc3cn(C)c4ccccc34)ccc2O[C@@H]1CN(C)Cc1ccc(Oc2ccccc2)cc1 | 0 | 116 | 0
Cc1c(S(=O)(=O)c2ccc(Cl)cc2)csc1C(=O)N(c1ccccc1)S(C)=O (centres undefined) | 87.9 | 0 | 0
Cc1ccc(C(=O)CSc2nnc(-c3cc(C(C)(C)C)nn3Cc3cccc(C)c3)o2)cc1 | 0 | 0 | 0
Cc1noc(C)c1NC(=O)Nc1cccc2c1O[C@H](CN(C)S(C)(=O)=O)[C@H](C)CN([C@@H](C)CO)C2=O | 0 | 0 | 0
C[C@@H]1CN([C@@H](C)CO)C(=O)c2cccc(NC(=O)c3nc4ccccc4s3)c2O[C@H]1CN(C)Cc1ccc(Cl)c(Cl)c1 | 0 | 0 | 0
CCc1ccc(OCC(=O)NC(=S)Nc2cccc3nsnc23)cc1 | - | 0 | 0
O=C(CC1Nc2cccc3cccc(c23)NC1=O)Nc1cccc([N+](=O)[O-])c1 (centres undefined) | - | 0 | 0
Fc1ccc(C=Nc2ccc3ccccc3c2)cc1 | 0 | 0 | 0
COc1ccccc1N1CCN(C(=O)CN(c2cc(Cl)ccc2OC)S(C)(=O)=O)CC1 | - | 0 | 0
COc1cccc(-c2nn(-c3ccccc3)cc2C(=O)n2nnc3ccccc32)c1 | - | 127.8 | 0
C[C@H](CO)N1C[C@H](C)[C@@H](CN(C)S(=O)(=O)c2ccc(Cl)cc2)Oc2c(NC(=O)CCCCCC(=O)Nc3ccccc3N)cccc2C1=O | - | 88 | 0
C[C@@H]1CN([C@H](C)CO)C(=O)c2cccc(NC(=O)Nc3ccc(F)cc3)c2O[C@@H]1CN(C)Cc1ccccc1 | 0 | 0 | 0
C[C@@H]1CN([C@@H](C)CO)C(=O)c2cccc(NC(=O)C3CCCCC3)c2O[C@H]1CN(C)Cc1ccc(-c2ccccc2)cc1 | 0 | 81 | 0
CC(C)c1ccc(NC(=O)CSc2nnc(-c3ccc(Br)cc3)n2C)cc1 | - | 0 | 0
Cc1ccc(S(=O)(=O)N(C)C[C@@H]2Oc3ccc(NS(=O)(=O)c4ccc(F)cc4)cc3CC(=O)N([C@H](C)CO)C[C@@H]2C)cc1 | 0 | 0 | 0
CC(C)NC(=O)Nc1cccc2c1O[C@H](CN(C)Cc1ccc(Cl)c(Cl)c1)[C@@H](C)CN([C@@H](C)CO)C2=O | 0 | 0 | 0
CS/C(=N\S(=O)(=O)c1cc(C(F)(F)F)cc(C(F)(F)F)c1)N1CCOCC1 | 0 | 0 | 0
C[C@H]1CN([C@@H](C)CO)C(=O)Cc2cc(NC(=O)Nc3ccc4c(c3)OCO4)ccc2O[C@@H]1CN(C)Cc1ccc(C(F)(F)F)cc1 | 0 | ? | 0
CN1CCN(CCCN2c3ccccc3Sc3ccc(Cl)cc32)CC1 | 75! | 106! | 0
C[C@@H]1CN([C@H](C)CO)C(=O)c2cc(NS(=O)(=O)c3ccc(F)cc3)ccc2O[C@@H]1CN(C)Cc1ccc(C(F)(F)F)cc1 | 0 | 112.0 | 0
NC(N)=NC(N)=Nc1ccccc1 | 0 | 0 | 0
C[C@H](CO)N1C[C@H](C)[C@@H](CN(C)C(=O)Nc2ccc(F)cc2)Oc2c(NC(=O)Nc3ccc(C(F)(F)F)cc3)cccc2C1=O | 0 | 0 | 0
Cc1ccccc1CN1C(=O)C(O)(CC(=O)c2ccncc2)c2cc(Cl)ccc21 (centres undefined) | - | 129 | 0
NC(=O)CN1C(=O)C(O)(CC(=O)c2ccc(Cl)s2)c2ccccc21 (centres undefined) | - | 0 | 0
